These results are taken from PubChem BioAssay (NCI).

Where “and” joins values, the source holds several entries; their conditions need not be identical. Equal values may be shown once. The panel holds about 83,000 compounds, 20% with a hit somewhere; the sample as a whole holds those more often.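 Activity criterion: percent growth below 10, measured after cells in 96-well plates were exposed to a single compound concentration for 48 hours.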 A number with no mark means an inactive call. Calls of active or inactive are those of the source.

For the test, the system named is OVCAR-3 ovarian. The test can be described thus: NCI-60 one-dose screen, 48 h (100 = growth as untreated, 0 = no growth, -100 = all killed). Particulars: 10 µM unless noted.
For the compound `NC1=CC(=O)c2cccnc2C1=O`, the growth is -1.02% (active).
For `Cn1c(=O)c2c(nc(Nc3cc(=O)[nH]c(=O)[nH]3)n2Cc2ccccc2)n(C)c1=O`, the growth is 0.369% (active).
The result for `O=C(c1ccc(Nc2nccc(NCCCNc3ccnc4cc(Cl)ccc34)n2)cc1)N1CCCCC1` reads 37.7%; that for `COc1c(NC=O)c2c(c([N+](=O)[O-])c1OC)C(=O)OC2`, 115%; that for `COc1ccc(Cl)cc1Nc1nc(C(F)(F)F)ccc1C(=O)N/N=C/c1ccc(N(C)C)cc1`, 147%.
As for `CC1=C2[C@@H](CC1)[C@]1(C)O[C@@](C3CC3)(C[C@H]1OC(=O)CO)[C@H]2OC(=O)/C=C/c1ccccc1`, the figure is 95.2%; as for `CC/C=C\C/C=C\C[C@H](O)C/C=C1/C(=O)C=C[C@@H]1C/C=C\CCCC(=O)OC`, -40.1% (active).
As to `Cc1[nH]c(C(=O)Nc2nc3ccc(NC(=O)CCN)cc3s2)c(Cl)c1Cl`, the growth is 77.3%.
As for `COc1cc(Cl)cc(-c2nn(C(=O)NS(=O)(=O)c3ccc(Cl)cc3)cc2-c2ccncc2)c1`, the figure is 98.3%; as for `C[C@@H]1O[C@@H](O[C@H]2[C@@H](OC(=O)[C@]34CCC(C)(C)C[C@H]3C3=CC[C@@H]5[C@@]6(C)C[C@H](O)[C@H](O[C@@H]7O[C@H](CO)[C@@H](O)[C@H](O)[C@H]7O)[C@@](C)(CO)[C@@H]6CC[C@@]5(C)[C@]3(C)C[C@H]4O)OC[C@@H](O)[C@@H]2O)[C@H](O)[C@H](O[C@@H]2OC[C@@H](O)[C@H](O[C@@H]3OC[C@](O)(CO)[C@H]3O[C@@H]3OC[C@@H](O)[C@H](O)[C@H]3O)[C@H]2O)[C@H]1O[C@@H]1OC[C@](O)(CO)[C@H]1O`, 89.6%; as for `Cc1c(O)c(O)cc2c3c(oc12)CC(c1ccc2c(c1)OCO2)CC3=O` (stereo unspecified), 86.4%.
The result for `COc1cc(F)c(/C=C/c2cc(/C=C/c3cc(OC)c(OC)cc3F)n(-c3cc(F)cc(F)c3)n2)cc1OC` reads 24.2%; that for `CN1CCN(CCCN2c3ccccc3Sc3ccc(Cl)cc32)CC1`, 93.9% and 81.3%.
The result for `O=C(N=Nc1c(O)[nH]c2ccccc12)Nc1ccccc1Cl` reads 101%.
Turning to `OCCN1CCN(CC/C=C2\c3ccccc3Sc3ccc(Cl)cc32)CC1`, the growth was 42.4% and 37.7%.
The result for `COc1nc2ccc(C)cc2cc1/C=[N+](\[O-])c1ccccc1` reads 96.6%; that for `O=C(CCN1CCOCC1)Nc1cccc(-n2cc(-c3ccncc3)c(-c3ccc(Cl)c(O)c3)n2)c1`, 14.3%; that for `CN1CCN(c2ccc(Nc3ncc(C(N)=O)c(NCCCNC(=O)C4CCC4)n3)cc2)CC1`, 13.3%.
As for `CN(C)c1ccc2nc3ccc(=O)cc-3sc2c1`, the figure is -7.17% (active) and -6.79% (active); as for `CC(=O)N1N=C(c2ccc(Nc3nc(Nc4ccc(F)cc4)nc(Nc4ccc(F)cc4)n3)cc2)CC1c1ccccc1` (stereo unspecified), 141%.
With `C/C=C(\C)C(=O)N[C@H]1CC[C@]2(C)C3CC[C@@]4(C)C(CC[C@@H]4C(C)N(C)C)C3CCC2[C@H]1OC(C)=O` (stereo partly specified), the growth is -53.9% (active).
The result for `Cc1ccc(-c2nc3nc(-c4ccc(Cl)cc4)nc(N4CCCNCC4)c3o2)cc1` reads -95.5% (active); that for `Nc1n[nH]c2cccc(C#Cc3cccc(NC(=O)c4ccc(N5CCOCC5)c(C(F)(F)F)c4)c3)c12`, 34.9%; that for `O=C1C(c2c[nH]c3ccccc23)=C(c2coc3cc(Br)ccc23)C(=O)N1O`, 102%.
As for `Cc1cc(N2CCCCC2)nc(NCc2cc(Nc3ccnc4cc(Cl)ccc34)ccc2F)n1`, the figure is -79.5% (active).
The result for `CC1(C)C(N)=Nc2cc(OCCCN3Cc4ccc(OCCc5cn(CC(=O)N6CCC(CCN7CCCC7)CC6)nn5)cc4C3)c(OCC3CC3)cc21` reads 114%.
In the case of `CS(=O)(=O)Nc1cc(-c2ccc3ncnc(Nc4ccc(F)c(Cl)c4)c3c2)cnc1Cl`, the growth was -22.6% (active).
As for `Cc1cnc(C(=O)NNc2nc3sc4c(c3c(=O)[nH]2)C(C)CCC4)cn1` (stereo unspecified), the figure is 31.5%; as for `Cn1cc2c(=O)nc3c(-c4nc5ccccc5[nH]4)n[nH]n3c2n1`, 73.4%.
As to `Cc1ccc(-c2nc3nc(-c4ccc(F)cc4)nc(N4CCCNCC4)c3o2)cc1`, the growth was -96% (active).
The result for `COc1ccc2c(c1)c(-c1nc(-c3c[nH]c4c(Cl)nccc34)cs1)cn2C` reads 47.9%.
